In PubChem BioAssay (NCI):
Compounds without any hit were thinned out: in the full panel of roughly 83,000, 20% have a hit.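 Testing used 96-well plates and a 48-hour single-concentration exposure. Example: -40 means 40% of the starting cells died.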 Calls of active or inactive are those of the source. The calls were made as follows: active = growth percent below 10; inactive = the rest.

What follows are compounds tested on MALME-3M melanoma (assay: NCI-60 one-dose screen, 48 h (100 = growth as untreated, 0 = no growth, -100 = all killed)). Settings: 10 µM unless noted.

| SMILES | growth |
| --- | --- |
| FC(F)(F)c1cc(-c2nnc3n2N=C(Cl)CS3)cc(C(F)(F)F)c1 | 99% (inactive) |
| COc1ccc(/C=C/c2nc3ccccc3c(=O)n2-c2ccc(C#Cc3ccc(C(C)(C)C)cc3)cc2C)c(OC)c1 | 94.8% (inactive) |
| Cc1cc(O)c2cc3c(O)c(O)ccc3cc2c1 | 109% (inactive) |
| COc1ccc(-c2nc3ccccc3n3cccc23)cc1 | 127% (inactive) |
| CCOC(=O)c1cc(C(=O)OCC)c(C)nc1C | 104% (inactive) |
| CN1C(=O)N(C)C2C1NN=c1s/c(=C\c3ccc(Br)cc3)c(=O)n12 (stereo unspecified) | 67.7% (inactive) |
| O=C1OCC2=C1C(c1ccccc1)c1cc3c(cc1N2CCO)OCO3 (stereo unspecified) | 50% (inactive) |
| CCC1N=C(N)N=C(N)N1c1ccc(Cl)cc1 (stereo unspecified) | 61.6% (inactive) |
| COc1cc(OC)cc(-c2ccc(-c3ccc(C(=N)N)s3)s2)c1 | -73.8% (active) |
| Cc1cccc(N=NC(=S)NNc2cccc(C)c2)c1 | 108% (inactive) |
| CCn1c(Cc2ccccc2Nc2c(Cl)cccc2Cl)nnc1SCC(=O)Nc1cccc(OC)c1 | 94.3% (inactive) |
| NC(=S)N1N=C(c2ccc(Cl)cc2)CC1c1cc2ccccc2[nH]c1=O (stereo unspecified) | 93.8% (inactive) |
| CC(C)c1nc2ccccc2n1CC(=O)N/N=C/c1cccc(O)c1 | 108% (inactive) |
| COc1ccc(Oc2nc(Nc3ccc(N4CCOCC4)cc3)ncc2NC(=O)Nc2cccc(OC)c2)cc1 | 69.7% (inactive) |
| Clc1cccc(CNc2c3ccccc3nc3ccccc23)c1 | 45% (inactive) |
| O=C1OCC2=C1C(c1ccccc1)c1cc3c(cc1N2CCO)CCC3 (stereo unspecified) | 50.2% (inactive) |
